Test systems include RPMI-8226 leukemia; OVCAR-8 ovarian; OVCAR-5 ovarian; OVCAR-4 ovarian; SK-OV-3 ovarian; IGROV1 ovarian; OVCAR-3 ovarian; HS 578T breast; NCI/ADR-RES ovarian; T-47D breast; BT-549 breast; MDA-MB-435 melanoma; SW-620 colon; MCF7 breast; HCT-116 colon; HCC-2998 colon; KM12 colon.
Holding throughout (experiment): NCI-60 one-dose screen, 48 h (100 = growth as untreated, 0 = no growth, -100 = all killed)
What all share (details): 10 µM unless noted

The panel holds about 83,000 compounds, 20% with a hit somewhere; the sample as a whole holds those more often.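 Percent growth is the endpoint: 0 to 100 indicates growth inhibition (40 means 60% inhibition), 0 means no net growth, and negative values indicate cell death.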 Values without a mark were called inactive. Activity calls are given as the source filed them. How the source made its calls: active means growth percent below 10; inactive means the rest.

In the case of `COc1ccc2[nH]cc(/C=C3/C(=O)Nc4ccc(Cl)cc43)c2c1`, the growth with RPMI-8226 leukemia is 54%; in the test with OVCAR-8 ovarian it was 52%; in the test with OVCAR-5 ovarian, 78.1%; with OVCAR-4 ovarian, 51.5%; in the test on SK-OV-3 ovarian it was 22.5%; with IGROV1 ovarian, 54.4%. Besides, the growth in the test on OVCAR-3 ovarian is 18.1%; in the test with HS 578T breast, 31.9%; in the test on NCI/ADR-RES ovarian it was 49.6%; in the test with T-47D breast, 61.9%; in the test with BT-549 breast, 40.9%; with MDA-MB-435 melanoma, 22.9%. Further, the growth was 53.7% in the test with SW-620 colon; 40.7% with MCF7 breast; 13.5% in the test on HCT-116 colon; 43.9% in the test with HCC-2998 colon; 3.07% (active) with KM12 colon.
Consider `O=C(Nc1ccc(C2=NCCCN2)cc1)Nc1ccc(C2=NCCCN2)cc1`, for which the growth is 53.2% in the test with RPMI-8226 leukemia; 89% in the test on OVCAR-8 ovarian; 101% in the test with OVCAR-5 ovarian; 64% in the test on OVCAR-4 ovarian; 110% in the test on SK-OV-3 ovarian; 110% with IGROV1 ovarian. Besides, the growth in the test with OVCAR-3 ovarian is 99.4%; in the test on HS 578T breast, 79.5%; in the test on NCI/ADR-RES ovarian, 94.4%; in the test on T-47D breast, 73.6%; in the test on BT-549 breast, 100%; with MDA-MB-435 melanoma it was 95.3%. For the same molecule, the growth in the test on SW-620 colon is 99.4%; in the test with MCF7 breast, 94%; with HCT-116 colon, 67.4%; in the test on HCC-2998 colon it was 117%; in the test with KM12 colon it was 100%.
As to `COc1ccc(C2=NN(C(=O)c3cc(OC)c(OC)c(OC)c3)C(c3ccc(C#N)cc3)C2)cc1OC` (stereo not drawn), the growth with RPMI-8226 leukemia was 60.8%; in the test with OVCAR-8 ovarian it was 32.8%; in the test on OVCAR-5 ovarian, 58.8%; in the test on OVCAR-4 ovarian, 62.1%; in the test with SK-OV-3 ovarian, 19.8%; in the test with IGROV1 ovarian, 13.4%. Further, the growth in the test on OVCAR-3 ovarian was -47.8% (active); in the test on HS 578T breast, -18.3% (active); in the test with NCI/ADR-RES ovarian it was 2.92% (active); in the test with T-47D breast, 37.1%; with BT-549 breast, 28.6%; with MDA-MB-435 melanoma it was -40.4% (active). Further, the growth was 16.1% in the test with SW-620 colon; 27% with MCF7 breast; 13.6% in the test on HCT-116 colon; 35.2% with HCC-2998 colon; 15.1% in the test on KM12 colon.
With `COc1ccc2c(c1)C(=O)c1c-2c(=O)n(CCCCCCC(=O)NO)c2ccccc12`, the growth in the test on RPMI-8226 leukemia is -2.83% (active); in the test on OVCAR-8 ovarian it was 7.33% (active); in the test on OVCAR-5 ovarian, -4.52% (active); in the test with OVCAR-4 ovarian it was 4.23% (active); in the test on SK-OV-3 ovarian, -3.32% (active); with IGROV1 ovarian, -34.9% (active). The growth with OVCAR-3 ovarian was -19.6% (active); with HS 578T breast, -2.26% (active); in the test with NCI/ADR-RES ovarian, -14.1% (active); in the test on T-47D breast it was -11.8% (active); with BT-549 breast, 23.4%; in the test with MDA-MB-435 melanoma, -14.1% (active). Moreover, the growth with SW-620 colon is -27.4% (active); with MCF7 breast it was 5.92% (active); with HCT-116 colon, -55.8% (active); with HCC-2998 colon it was -39.6% (active); with KM12 colon it was 10.9%.
For the molecule `CC(c1cc(Cl)ccc1O)c1cc(Cl)ccc1O`, the growth in the test with RPMI-8226 leukemia is 20.9%; in the test with OVCAR-8 ovarian, 46.5%; in the test on OVCAR-5 ovarian, 70.7%; in the test with OVCAR-4 ovarian it was 39.3%; with SK-OV-3 ovarian it was 27.3%; in the test with IGROV1 ovarian, -7.07% (active). Further, the growth with OVCAR-3 ovarian is 28.2%; with HS 578T breast, 10.6%; with NCI/ADR-RES ovarian it was -1.24% (active); in the test on T-47D breast it was 89.9%; in the test on BT-549 breast, 44.7%; in the test with MDA-MB-435 melanoma it was -2.51% (active). The growth in the test with SW-620 colon was 30.6%; with MCF7 breast, 20.1%; in the test with HCT-116 colon, 15.2%; in the test with HCC-2998 colon, 63%; in the test with KM12 colon, 31.8%.
`O=C(CCc1nnc(Cn2ccnc2)o1)c1nc2ccccc2[nH]1`: the growth in the test on RPMI-8226 leukemia was 117%; with OVCAR-8 ovarian, 105%; in the test with OVCAR-5 ovarian, 103%; with OVCAR-4 ovarian, 107%; in the test with SK-OV-3 ovarian, 108%; in the test with IGROV1 ovarian, 106%. In addition, the growth was 118% in the test on OVCAR-3 ovarian; 112% in the test on HS 578T breast; 99.8% with NCI/ADR-RES ovarian; 102% with T-47D breast; 114% with BT-549 breast; 111% with MDA-MB-435 melanoma. Besides, the growth was 109% with SW-620 colon; 106% in the test on MCF7 breast; 106% in the test on HCT-116 colon; 108% in the test on HCC-2998 colon; 111% in the test on KM12 colon.
`O=C(Nc1cccc(C(F)(F)F)c1)Nc1ccc(OCc2nnc(-c3ccc(Cl)cc3)o2)c(F)c1`: the growth in the test with RPMI-8226 leukemia was 41.3%; in the test on OVCAR-8 ovarian, 58.2%; in the test with OVCAR-5 ovarian it was 75.9%; with OVCAR-4 ovarian, 75%; in the test on SK-OV-3 ovarian, 79.5%; in the test with IGROV1 ovarian, 90%. The growth is 85.8% in the test with OVCAR-3 ovarian; 91.7% in the test with HS 578T breast; 73.1% with NCI/ADR-RES ovarian; 61.6% with T-47D breast; 104% in the test with BT-549 breast; 83.2% in the test on MDA-MB-435 melanoma. In addition, the growth in the test on SW-620 colon was 71.8%; in the test with MCF7 breast, 53.6%; in the test with HCT-116 colon it was 37.1%; in the test on HCC-2998 colon it was 72.1%; in the test with KM12 colon it was 49.7%.
Take `Cc1cc(NC(=O)c2ccc(N)cc2)ccc1N=Nc1ccc2c(O)c(N=Nc3ccc(Cl)c(S(=O)(=O)O)c3)c(S(=O)(=O)O)cc2c1`: the growth with RPMI-8226 leukemia is 65.6%; in the test with OVCAR-8 ovarian it was 70.2%; with OVCAR-5 ovarian it was 92.2%; in the test with OVCAR-4 ovarian it was 106%; in the test on SK-OV-3 ovarian, 88.6%; with IGROV1 ovarian it was 73%. The growth was 85.9% in the test on OVCAR-3 ovarian; 103% in the test with HS 578T breast; 76.1% in the test with NCI/ADR-RES ovarian; 70.9% in the test with T-47D breast; 102% with BT-549 breast; 95.5% in the test on MDA-MB-435 melanoma. The growth in the test on SW-620 colon was 92.6%; in the test with MCF7 breast, 80.1%; in the test on HCT-116 colon, 71.5%; with HCC-2998 colon, 73.1%; with KM12 colon it was 90%.
For `COc1cc2c(cc1OCCCCCn1c(-c3ccc(OCc4ccccc4)cc3)nc3cc(N4CCOCC4)ccc31)N=C[C@@H]1CCCN1C2=O`, the growth in the test on RPMI-8226 leukemia was 19.4%; with OVCAR-8 ovarian, 21.2%; in the test on OVCAR-5 ovarian it was 9.51% (active); in the test with OVCAR-4 ovarian, 21.4%; in the test with SK-OV-3 ovarian, 35.3%; in the test on IGROV1 ovarian, -58.7% (active). Besides, the growth in the test with OVCAR-3 ovarian is 4.07% (active); in the test on HS 578T breast, 12.4%; in the test with NCI/ADR-RES ovarian, 23.8%; in the test with T-47D breast, 19%; in the test on BT-549 breast, 1.75% (active); with MDA-MB-435 melanoma, -9.74% (active). Further, the growth with SW-620 colon was 0% (active); in the test on MCF7 breast, -3.99% (active); with HCT-116 colon, 2.97% (active); in the test with HCC-2998 colon it was 4.97% (active); in the test with KM12 colon, -26.7% (active).

Source of the values: PubChem BioAssay (NCI).
